# In PubChem BioAssay (NCATS):
# “And” between values parts separate entries of the source, which are not always exact repeats. Equal values may be shown once. Records with an inconclusive call do not appear. Entries that show only a call come without a potency. The source made the active and inactive calls. Calls come from the whole dose curve; as a rule, active = well fitted curve in the direction sought with a large enough effect; inconclusive = small, poorly fitted or top-dose-only effect, or another doubt; inactive = no such curve, though single readings can be large; an effect the other way counts as inactive or inconclusive. *1 amine or outer side, *2 acyl side, *3 side chain or, on linkers, in order; H or OH if unused. Where a SMILES comes first, the peptide text is derived from it. Bridges are numbered along the chain shown (N, C = ends). [ ]: non-standard residue; d: D form. X6 = O=C(CCC[*:2])[*:1]; 2Abz = Nc1ccccc1C(=O)O
# Columns and labels:
# [1] = biological target: Calcium and integrin-binding protein 1 (Homo sapiens) (UniProt Q99828); assay: Primary qHTS for Identification of Calcium Integrin Binding Protein 1 (CIB1) Competitor (AID 1508620);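 note: GST tagged CIB1 binding a fluorescein labelled alphaIIb integrin peptide tracer; top concentration of the series differs between compounds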
# Procedure, shortened: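 CIB1-GST (1 uM final) and compound incubated 15 min at room temperature before adding FITC-alphaIIb peptide tracer (100 nM final). Competition for binding read by fluorescence polarization (ex 480, em 540) after another 15 min at room temperature.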
# [2] = Counterscreen qHTS for small molecule stabilizers of the endoplasmic reticulum resident proteome: GLuc-NoTag assay (AID 1508627); settings: Gaussia luciferase NoTag secretion counterscreen, luminescence; thapsigargin 100 nM for final 4 h; note: potency is the fitted concentration of half-maximal effect
# Procedure, shortened: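 Counterscreen line: SH-SY5Y-GLuc-NoTag cells, treated with compound 19 hr before a 4 hr, 100 nM thapsigargin calcium depletion. Secreted Gaussia luciferase in the medium was measured by luminescence after coelenterazine was added (0.07x final), with cells unlysed.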
# [3] = Confirmatory qHTS for small molecule stabilizers of the endoplasmic reticulum resident proteome: Secreted ER Calcium Modulated Protein (SERCaMP) assay (AID 1508628);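 note: SH-SY5Y cells given compound 16 h then thapsigargin 100 nM for 4 h; series mostly up to about 76 µM; nearly all actives have a fitted effect of over 40% in size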
# Procedure, shortened: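 GLuc-SERCaMP-expressing SH-SY5Y cells, pretreated 16 h with compound, are challenged with thapsigargin to empty ER calcium stores; after 4 h, coelenterazine is added directly to the medium and luminescence is imaged.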
# [4] = Cell Viability qHTS for small molecule stabilizers of the endoplasmic reticulum resident proteome (AID 1508629); settings: cell viability counter-screen, 100 nM thapsigargin for final 4 h;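 note: potency is the fitted concentration of half-maximal effect; compound exposure about 46 h in total before the viability read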
# Chain of Calcium and integrin-binding protein 1 (Homo sapiens) (Q99828 whole entry, looked up): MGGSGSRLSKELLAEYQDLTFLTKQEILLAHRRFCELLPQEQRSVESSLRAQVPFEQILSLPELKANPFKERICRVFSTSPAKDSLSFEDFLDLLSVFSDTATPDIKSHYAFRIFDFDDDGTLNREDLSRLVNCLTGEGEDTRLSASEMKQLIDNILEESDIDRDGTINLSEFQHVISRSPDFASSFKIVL
smiles,measurement,setting,value
OC[C@H]1O[C@@H](n2cnc3c2NC=NC[C@H]3O)C[C@@H]1O,Potency,[1],inactive
CC(NCc1ccc(OCc2cccc(F)c2)cc1)C(N)=O (stereo not drawn),Potency,[1],inactive
C[C@@H]1C(=O)O[C@H]2[C@H]1CC[C@@]1(C)C(=O)C=C[C@](C)(O)[C@H]21,Potency,[1],inactive
O=C(CCCCc1ccc2ccccc2c1)C(F)(F)F,Potency,[1],inactive
COC1CC(OC2CCC3(C)C(=CCC4C3CCC3(C)C(C(C)O)CCC43O)C2)OC(C)C1OC1OC(C)C(OC2OC(COC3OC(COC4OC(CO)C(O)C(O)C4O)C(O)C(O)C3O)C(O)C(O)C2O)C(OC)C1O (stereo not drawn),Potency,[1],inactive
COc1cc(NC(=O)c2ccccn2)ccc1Cl,Potency,[1],inactive
CC(C)=CCC/C(C)=C/CC/C(C)=C/CC[C@]1(C)CCc2cc(O)cc(C)c2O1,Potency,[1],inactive
C=C1[C@H]2[C@H](O[C@@H]3O[C@H](COC(=O)/C=C/c4cc(OC)c(O)c(OC)c4)[C@@H](O)[C@H](O)[C@H]3O)OC=C(C(=O)O)[C@H]2C[C@@H]1O,Potency,[1],inactive
C=C(C)[C@@H]1CC[C@](C)(O)[C@@H](OC(=O)c2ccccc2)C1,Potency,[1],inactive
COC12CC3C(C(C)C1=CC(=O)O2)C(O)C(OC(C)=O)C1C(C)(C)C(OC(C)=O)CCC31C (stereo not drawn),Potency,[1],inactive
N#CC1C(=O)Nc2scc(-c3ccc(-c4ccccc4O)cc3)c2C1=O (stereo not drawn),Potency,[1],inactive
CC1CCC2C(C)(C)CC(C)(CO)C2(O)C1C(=O)O (stereo not drawn),Potency,[1],inactive
C[C@@H]1O[C@@H](O[C@H]2[C@H](O[C@H]3CO[C@@H](O[C@H]4CC[C@@]5(C)C(CC[C@]6(C)C5CC[C@]57OC[C@@]8(CC[C@](C)(CO)CC85)[C@H](O)C[C@]76C)C4(C)C)[C@H](O[C@@H]4O[C@H](CO)[C@@H](O)[C@H](O)[C@H]4O)[C@H]3O)O[C@H](CO)[C@@H](O)[C@@H]2O)[C@H](O)[C@H](O)[C@H]1O (stereo partly drawn),Potency,[1],inactive
O=c1ccn(C2OC(CO)C(O)C2O)c(=O)[nH]1 (stereo not drawn),Potency,[1],inactive
COc1cc(/C=C/c2cc(O)cc(O[C@@H]3O[C@H](CO)[C@@H](O)[C@H](O)[C@H]3O)c2)ccc1O,Potency,[1],inactive
CC[C@H](C)[C@@H]1NC(=O)[C@H](Cc2ccc(OC)cc2)NC(=O)CCCSC[C@@H](C(=O)N2CCC[C@H]2C(=O)N[C@@H](CC(C)C)C(=O)NCC(N)=O)NC(=O)[C@H](CC(N)=O)NC(=O)[C@H](CCC(N)=O)NC1=O (Y(Me)IQNCPLG-NH2; linker N-5 via X6),Potency,[1],inactive
CO[C@@H]1CC[C@H](OC[C@]2(COC(=O)c3ccc(C)[nH]3)[C@H](OC(C)=O)CC[C@@]3(C)[C@@H]4CC=C(C)[C@@H](C5=C(O)C(=O)OC5O)[C@]4(C)CC[C@@H]32)O[C@H]1C (stereo partly drawn),Potency,[1],inactive
COc1ncc(-c2ccc3c(Nc4cc(Oc5cc(F)cc(F)c5)cc(C(=O)O)c4)c(S(=O)(=O)NC4CC4)cnc3c2)c(OC)n1,Potency,[1],inactive
CC(C)(C)c1cc(CN2CCN(CC(O)c3ccc(Cl)cc3)CC2)cc(C(C)(C)C)c1O (stereo not drawn),Potency,[1],inactive
CC(C)(O)CNc1nc(Nc2ccnc(C(F)(F)F)c2)nc(-c2cccc(C(F)(F)F)n2)n1,Potency,[1],inactive
CCCC(N[C@@H](C)C(=O)N1[C@H](C(=O)O)C[C@@H]2CCCC[C@@H]21)C(=O)OCC (stereo partly drawn),Potency,[1],inactive
CCn1nnnc1NCc1ccc(C(C)C)cc1,Potency,[1],inactive
CC(=O)OC1C(O)C(C)=C(CCC(C)CC(=O)O)C2(C)CCCC(C)(C)C12 (stereo not drawn),Potency,[1],inactive
C=C1C(=O)OC2CC(C)=C(C(C)CCCO[C@@H]3O[C@H](CO)[C@@H](O)[C@H](O)[C@H]3O)C(O)C12 (stereo partly drawn),Potency,[1],inactive
C=C1CCC2C(C)(C(=O)O)CC(O)CC2(C)C1CC/C(C)=C/C(=O)O (stereo not drawn),Potency,[1],inactive
C=CC(C)(C)C1(CC2NC(=O)C3CCCN3C2=O)C(=O)Nc2cc3c(cc21)C=CC(C)(C)O3 (stereo not drawn),Potency,[1],inactive
Cc1cc(O)c(C(C)C)cc1O[C@@H]1O[C@H](CO)[C@@H](O)[C@H](O)[C@H]1O,Potency,[1],inactive
Cc1ncc([N+](=O)[O-])n1CC(O)CN1CCOCC1 (stereo not drawn),Potency,[1],inactive
CCc1c(CC(N)=O)c2cc(OCCCP(=O)(O)O)ccc2n1Cc1ccccc1,Potency,[1],inactive
CC1(C)CC[C@]2(C(=O)O[C@@H]3O[C@H](CO)[C@@H](O)[C@H](O)[C@H]3O)CC[C@]3(C)C(=CCC4[C@@]5(C)C[C@@H](O)[C@H](O)C(CO)(CO)C5CC[C@]43C)C2[C@@H]1O (stereo partly drawn),Potency,[1],inactive
COc1c(C)c2c(c(O)c1C/C=C(\C)CC/C=C(\C)CCC(=O)O)C(=O)OC2,Potency,[1],inactive
C[C@H]1CC[C@@]2(OC1)O[C@H]1CC3C4CC=C5C[C@H](O)C[C@@H](O[C@@H]6O[C@@H](C)[C@H](O)[C@@H](O)[C@H]6O[C@@H]6O[C@@H](C)[C@H](O)[C@@H](O)[C@H]6O)[C@]5(C)C4CC[C@]3(C)[C@H]1[C@@H]2C (stereo partly drawn),Potency,[1],inactive
CCS(=O)(=O)N1CCC([C@@H](C)n2c(C)c(C(=O)NCc3c(OC)cc(C)[nH]c3=O)c3ccccc32)CC1,Potency,[1],inactive
C[C@@H](O)[C@H](N)C(=O)N1CCC[C@H]1C(=O)N1CCC[C@H]1C(=O)N[C@H](C(N)=O)[C@@H](C)O (H-TPPT-NH2),Potency,[1],inactive
CCC(C)C1NC(=O)C2CCCN2C(=O)C(C(C)C)NC(=O)c2ccccc2NC(=O)C(Cc2ccc(O)cc2)NC(=O)C(C)NC(=O)C(C(C)O)NC1=O (stereo not drawn) (cyclo([2Abz]VPITAY); configuration not given here),Potency,[1],inactive
CC(=O)N1CCN(NC(=O)c2ccc(F)cc2)CC1,Potency,[1],inactive
O=C(/C=C/c1ccc(O)cc1)OC[C@H]1O[C@@H](OC(=O)/C=C/c2ccccc2)[C@H](O)[C@@H](O)[C@@H]1O,Potency,[1],inactive
Cc1cc(N2CCCCC2)nc2ccccc12,Potency,[1],inactive
CC(C)(O)/C=C1/C(=O)C(C)(C)C(=O)C(C)(C)C1(O)O[C@@H]1O[C@H](COC(=O)c2cc(O)c(O)c(O)c2)[C@@H](O)[C@H](O)[C@H]1O (stereo partly drawn),Potency,[1],inactive
C=C(C(=O)OC)C1CCC2(C)C(O[C@@H]3O[C@H](CO)[C@@H](O)[C@H](O)[C@H]3O)CC(=O)C(C)C2C1O (stereo partly drawn),Potency,[1],inactive
C/C=C(\C)C(=O)O[C@H]1[C@@H](O[C@]2(COC(=O)CC(C)C)O[C@H](COC(=O)C(C)C)[C@@H](OC(C)=O)[C@@H]2O)O[C@H](COC(C)=O)[C@@H](O)[C@@H]1O,Potency,[1],inactive
O=C(/C=C/c1ccc(O)cc1)O[C@H]1[C@@H]2C=CO[C@@H](O[C@@H]3O[C@H](CO)[C@@H](O)[C@H](O)[C@H]3O)[C@@H]2[C@@]2(CO)O[C@@H]12,Potency,[1],inactive
O=C(c1ccccn1)c1cnn2c(-c3ccncc3)ccnc12,Potency,[1],inactive
COC(=O)C1=C[C@@H](O)[C@@H](O)[C@H](O[C@@H]2O[C@H](COC(=O)/C=C/c3ccccc3)[C@@H](O)[C@H](O)[C@H]2O)C1,Potency,[1],inactive
CC1OC(OC2C(O)C(C(=O)O)OC(OC3CCC4(C)C(CCC5(C)C4C=CC4=C6CC(C)(C)CC(O)C6(C)CCC45C)C3(C)C)C2OC2OCC(O)C(O)C2O)C(O)C(O)C1O (stereo not drawn),Potency,[1],inactive
O=C1NC(Cc2ccc(O)cc2)C(=O)N2CCCC12 (stereo not drawn),Potency,[1],inactive
COC1=CC(=O)O[C@@H](CCc2ccccc2)[C@@H]1O,Potency,[1],inactive
COC(=O)C1=CO[C@@H](O[C@@H]2O[C@H](CO)[C@@H](O)[C@H](O)[C@H]2O)[C@@H]2[C@@](C)(O)[C@@H](O)C[C@]12O,Potency,[1],inactive
CC1=CC(=O)OC(C)(CC(C)(O)C(=O)O)C1 (stereo not drawn),Potency,[1],inactive
CNc1nc(Nc2cnn([C@H]3CCN(C4COC4)C[C@@H]3F)c2Cl)ncc1C(F)(F)F,Potency,[1],inactive
COC(=O)C1=C(C)NC(C)=C(C(=O)OCCCN2CCC(c3ccccc3)(c3ccccc3)CC2)[C@H]1c1cccc([N+](=O)[O-])c1,Potency,[2],39.8 µM (active) and 44.7 µM (active)
same,outcome,[3],inactive
same,Potency,[4],25.1 µM (active) and 28.2 µM (active)
